# Legend:
# Experiment in all cases: SPOT peptide array binding signal intensity (averaged, normalized) (arbitrary units (background-subtracted, floor 0; scale differs between SH3 domains)); higher = stronger binding of the SH3 domain to the peptide
# AgAbp1 = target: AgAbp1
# Summary of the method: (§1)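 GST-SH3 fusions from four yeast species, purified on glutathione Sepharose, were incubated at 10 μg/ml overnight at 4°C on membranes of synthetic 15-mer peptides in which cysteines were replaced with serines. Binding signal is the normalized, background-subtracted spot intensity averaged over replicates, in domain-specific arbitrary units.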
# AgBbc1 = target: AgBbc1
# Summary of the method: as §1
# AgBem1-D1 = target: AgBem1-D1
# Summary of the method: as §1
# AgBzz1-D1 = target: AgBzz1-D1
# Summary of the method: as §1
# AgBzz1-D2 = target: AgBzz1-D2
# Summary of the method: as §1
# AgCyk3 = target: AgCyk3
# Summary of the method: as §1
# AgFus1 = target: AgFus1
# Summary of the method: as §1
# AgHof1 = target: AgHof1
# Summary of the method: as §1
# AgHse1 = target: AgHse1
# Summary of the method: as §1
# AgLsb1 = target: AgLsb1
# Summary of the method: as §1
# AgLsb4 = target: AgLsb4
# Summary of the method: as §1
# AgMyo5 = target: AgMyo5
# Summary of the method: as §1
# AgNbp2 = target: AgNbp2
# Summary of the method: as §1
# AgRvs167 = target: AgRvs167
# Summary of the method: as §1
# AgSho1 = target: AgSho1
# Summary of the method: as §1
# AgSla1-D1-D2 = target: AgSla1-D1-D2
# Summary of the method: as §1
# AgSla1-D3 = target: AgSla1-D3
# Summary of the method: as §1
# CaAbp1-D1 = target: CaAbp1-D1
# Summary of the method: as §1
# CaAbp1-D2 = target: CaAbp1-D2
# Summary of the method: as §1
# CaBbc1 = target: CaBbc1
# Summary of the method: as §1
# CaBem1-D1 = target: CaBem1-D1
# Summary of the method: as §1
# CaBzz1-D1 = target: CaBzz1-D1
# Summary of the method: as §1
# CaBzz1-D2 = target: CaBzz1-D2
# Summary of the method: as §1
# CaCyk3 = target: CaCyk3
# Summary of the method: as §1
# CaFus1 = target: CaFus1
# Summary of the method: as §1
# CaHof1 = target: CaHof1
# Summary of the method: as §1
# CaHse1 = target: CaHse1
# Summary of the method: as §1
# CaLsb1 = target: CaLsb1
# Summary of the method: as §1
# CaLsb4 = target: CaLsb4
# Summary of the method: as §1
# CaMyo5 = target: CaMyo5
# Summary of the method: as §1
# CaNbp2 = target: CaNbp2
# Summary of the method: as §1
# CaRvs167 = target: CaRvs167
# Summary of the method: as §1
# CaRvs167-3 = target: CaRvs167-3
# Summary of the method: as §1
# CaSho1 = target: CaSho1
# Summary of the method: as §1
# CaSla1-D1-D2 = target: CaSla1-D1-D2
# Summary of the method: as §1
# CaSla1-D3 = target: CaSla1-D3
# Summary of the method: as §1
# ScAbp1 = target: ScAbp1
# Summary of the method: as §1
binder,measurement,setting,value
NLPKRKPPKLQGPFS,SPOT peptide array binding signal intensity,AgAbp1,117
same,SPOT peptide array binding signal intensity,AgBbc1,7.75
same,SPOT peptide array binding signal intensity,AgBem1-D1,244
same,SPOT peptide array binding signal intensity,AgBzz1-D1,148
same,SPOT peptide array binding signal intensity,AgBzz1-D2,77.5
same,SPOT peptide array binding signal intensity,AgCyk3,2.5
same,SPOT peptide array binding signal intensity,AgFus1,64
same,SPOT peptide array binding signal intensity,AgHof1,37.5
same,SPOT peptide array binding signal intensity,AgHse1,1020
same,SPOT peptide array binding signal intensity,AgLsb1,≤ 0
same,SPOT peptide array binding signal intensity,AgLsb4,56
same,SPOT peptide array binding signal intensity,AgMyo5,4.75
same,SPOT peptide array binding signal intensity,AgNbp2,247
same,SPOT peptide array binding signal intensity,AgRvs167,2.67
same,SPOT peptide array binding signal intensity,AgSho1,12
same,SPOT peptide array binding signal intensity,AgSla1-D1-D2,258
same,SPOT peptide array binding signal intensity,AgSla1-D3,2
same,SPOT peptide array binding signal intensity,CaAbp1-D1,1870
same,SPOT peptide array binding signal intensity,CaAbp1-D2,1400
same,SPOT peptide array binding signal intensity,CaBbc1,51
same,SPOT peptide array binding signal intensity,CaBem1-D1,13
same,SPOT peptide array binding signal intensity,CaBzz1-D1,157
same,SPOT peptide array binding signal intensity,CaBzz1-D2,162
same,SPOT peptide array binding signal intensity,CaCyk3,102
same,SPOT peptide array binding signal intensity,CaFus1,186
same,SPOT peptide array binding signal intensity,CaHof1,0.5
same,SPOT peptide array binding signal intensity,CaHse1,119
same,SPOT peptide array binding signal intensity,CaLsb1,≤ 0
same,SPOT peptide array binding signal intensity,CaLsb4,127
same,SPOT peptide array binding signal intensity,CaMyo5,≤ 0
same,SPOT peptide array binding signal intensity,CaNbp2,2240
same,SPOT peptide array binding signal intensity,CaRvs167,1.67
same,SPOT peptide array binding signal intensity,CaRvs167-3,34.2
same,SPOT peptide array binding signal intensity,CaSho1,300
same,SPOT peptide array binding signal intensity,CaSla1-D1-D2,48
same,SPOT peptide array binding signal intensity,CaSla1-D3,0.5
same,SPOT peptide array binding signal intensity,ScAbp1,179

# Reference: the supplement of paper PMC4466140
